# Source: PubChem BioAssay (ICCB-Longwood Screening Facility, Harvard Medical School)
# Mtb MenB inh = Mtb MenB enzyme inhibition; P9WNP5; MenB enzyme assay, absorbance read-out; inhibition, % (test concentration not listed); hit rate 0.43% among 100,000; AID 540299; in the data active = inhibition above about 21%, passing the limit was not always enough
# MbtI inh = blocks the Mycobacterium tuberculosis siderophore enzyme MbtI | hit rate 0.89% among 100,000 | inhibition, % (no concentration beside the values) | purified MbtI enzyme, fluorescence intensity read-out | P9WFX0; in the data active = inhibition mostly above about 56%, no sharp cut-off; inactive = mostly below about 77%
# Target sequence (P9WFX0 whole entry, looked up): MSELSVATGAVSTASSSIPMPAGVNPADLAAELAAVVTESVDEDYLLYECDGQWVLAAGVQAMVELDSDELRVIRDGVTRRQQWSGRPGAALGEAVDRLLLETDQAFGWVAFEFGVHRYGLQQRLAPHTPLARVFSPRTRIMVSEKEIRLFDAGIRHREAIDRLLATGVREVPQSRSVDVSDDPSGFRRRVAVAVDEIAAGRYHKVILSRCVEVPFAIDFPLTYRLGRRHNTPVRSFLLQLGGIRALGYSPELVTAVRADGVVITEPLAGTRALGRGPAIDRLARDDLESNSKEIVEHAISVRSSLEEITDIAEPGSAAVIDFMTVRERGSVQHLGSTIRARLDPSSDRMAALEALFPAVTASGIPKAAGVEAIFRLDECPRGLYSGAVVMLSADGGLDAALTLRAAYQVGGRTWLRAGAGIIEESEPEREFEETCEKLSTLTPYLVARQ
# AID504770 = E. coli YBA685 growth inhibition, screen for V. cholerae RctB inhibitors; E. coli YBA685 rctB-dependent plasmid, OD600 growth, 3 h; active compounds read low; z-score (no concentration beside the values); hit rate 0.27% among 130,000; AID 504770; in the data active = z-score below about -2, passing the limit was not always enough
# Polio RdRp inh = inhibitors of poliovirus RNA polymerase binding and polymerization. P03300. poliovirus polymerase elongation, fluorescence polarization; active compounds read low. % elongation, % (compound at 16.7 µg/mL). hit rate 0.66% among 150,000; in the data active = % elongation below about 90%
# Starred values were filed as active, the others as inactive; . = no result shown. An excerpt weighted towards active compounds, which were near 1.4% of everything screened.
SMILES,Mtb MenB inh,MbtI inh,AID504770,Polio RdRp inh
O=C1CCC(C(=O)OCC(=O)Nc2cccc(Oc3ccccc3)c2)=NN1,-12,-6,0.85,103
COC(=O)COc1ccc(S(=O)(=O)Nc2ccc(C(F)(F)F)cc2)cc1,0,-14,-0.85,98
Cc1cc(=O)oc2c(/C=N/c3ccccn3)c(O)ccc12,-23,32,0.1,88*
O=C(CN1CCN(c2ncnc3scc(-c4ccc(Cl)cc4)c23)CC1)NC1CC1,-6,-5,-4.9*,105
O=C(O)CCSc1n[nH]c(=S)s1,-18,64,0.3,97
CCc1cc(=O)oc2cc(O)cc(O)c12,47*,-50,0.05,98
Cc1cccc(NC(=O)c2nc(S(C)(=O)=O)ncc2Cl)c1,.,.,.,103
Cc1c(C)c(NC(=O)/C=C/C(=O)O)c(C)c(C)c1NC(=O)/C=C/C(=O)O,10,60*,1.4,103
OC1(CCC2(O)CCCC2)CCCC1,28*,-5,1.5,100
COc1ccccc1CC(=O)Nc1cccc(NC(C)=O)c1,-1,.,-0.9,99
CC(C)CN(C(=O)CSc1nc2ccccc2[nH]1)c1c(N)n(CC(C)C)c(=O)[nH]c1=O,-12,-6,-1.4,101
Cn1nc(C2CC2)cc1C(=O)O,30*,2,-0.35,102
Cc1ccc(C)c(NC(=O)CN(C)C(=O)COc2ccccc2C#N)c1,-7,-3,-3.5*,103
S=c1[nH]ccn1CCc1ccccc1,-15,.,-0.3,103
O=c1oc2ccccc2c(Cl)c1Cc1ccccc1,.,.,0.25,.
O=C(O)C1Cc2ccccc2CN1C(=O)CSc1nnc(-c2ccncc2)o1 (stereo not drawn),-3,-5,0.45,102
Cc1c2cnn(-c3ccccc3)c(=O)c2c(C)n1CCCC(=O)Nc1cccc(F)c1,.,.,.,82*
COCc1c(Br)c(C)nc2oc(C(=O)c3ccccc3)c(N)c12,-32,-8,2.6,104
NC(=S)N/N=C/c1ccc(N2CCOCC2)s1,-266,89*,0.25,81
COc1ccc(/C=N/NC(=S)Nc2c(C)n(C)n(-c3ccccc3)c2=O)cc1OC,-12,27,0.65,100
Cc1ccc(C(=O)Sc2nnc3ccccn23)cc1,.,60,0.95,101
O=C1CN(C(=O)Cc2ccc(S(=O)(=O)N3CCCCC3)cc2)c2ccccc2N1,-29,30,2.2,105
N#Cc1ccc(-c2cccc(C(F)(F)F)c2)nc1Cl,.,.,-0.25,.
CCOC(=O)c1c(C)oc2ccc(OC(=O)Nc3ccc(Cl)cc3)cc12,-12,-10,-0.7,98
COc1ccc(CCNc2nc(C)nc3c2nnn3Cc2ccccc2)cc1OC,39*,-3,-0.1,100
SMILES,Mtb MenB inh,MbtI inh,AID504770,Polio RdRp inh
CC1=CC(=O)C(N(C)C2CCS(=O)(=O)C2)=CC1=O (stereo not drawn),3,100*,1.8,96
Cc1nc2cc3ccccc3cc2c(=O)n1CCCNC1CCCCC1,-10,.,1.4,90*
CCOC(=O)C1=C(C)OC2(O)c3ccccc3C(=O)C12O (stereo not drawn),15,-6,-0.9,56*
COC(=O)CC1(O)c2ccccc2C(=O)N1Cc1ccccc1 (stereo not drawn),.,.,-0.6,.
COc1ccc(CN(CC(=O)NC2CCCC2)C(=O)Cn2nnc(-c3ccc(OC)cc3)n2)cc1,33*,2,0.75,102
Cc1nc2c3ccccc3nc(NNC(=O)CCC(=O)N3CCN(c4ccc(F)cc4)CC3)n2n1,.,.,.,95
CC1CCCC(C)N1NC(=S)NC1CCCCC1 (stereo not drawn),-7,1,1.4,102
CNC(=O)CSc1nnc(-c2ccco2)n1CC1CCCO1 (stereo not drawn),43*,3,1.4,100
CCOC(=O)c1c(NC(=O)c2ccc(S(=O)(=O)N(C)C)cc2)sc2c1CCN(C)C2,.,.,.,99
NCCNCC1COC2(CCCCCCCCCCC2)O1 (stereo not drawn),5,0,-2.9*,100
COC(=O)C(C(=O)OC)C(Nc1ccccc1)c1ccccc1 (stereo not drawn),3,.,-0.1,25*
Cc1ccccc1N1C(=O)C(O)C(O)C1=O (stereo not drawn),.,-6,0.3,.
Cc1cccc(N2CCN(C(=O)Nc3cn(CC(C)C)c(=O)c4ccccc34)CC2)c1C,.,.,.,98
CC(C)c1ccc(-c2nnn(Cc3cc(=O)n4ccsc4n3)n2)cc1,-4,-51,-2.2*,104
COC(=O)c1sccc1S(=O)(=O)Nc1ccccc1,-14,-8,-0.35,103
Cc1nc(-c2ccccc2)cc(=O)[nH]1,37*,7,0.4,102
CN(C)C(=O)ONC(=O)Cc1ccccc1,.,.,-3.9*,.
O=C(CC(NC(c1ccccc1)c1ccccc1)C(=O)O)c1ccc(Cl)cc1 (stereo not drawn),72*,.,-1.1,98
CCOc1ccc(S(=O)(=O)c2cn(Cc3ccc(C)cc3)c3ccc(OC)cc3c2=O)cc1,.,.,.,90*
Cc1ccc(NC(=S)C(C#N)C(N)=O)cc1Cl (stereo not drawn),-1,74*,-0.6,102
O=C(NC1(O)C(=O)c2ccccc2C1=O)c1ccccc1,2,-3,-0.3,67*
CC(=O)NC(C)c1ccc(-c2csc(N)n2)cc1 (stereo not drawn),-13,18,1.1,104
O=C(Cc1csc(-c2ccccc2)n1)N(Cc1ccco1)Cc1cccs1,-43,52,2.9,97
CSc1ncc(C(=O)N(C)Cc2ccc3c(c2)OCO3)n1-c1ccccc1,-17,-6,-0.5,105
O=c1[nH]c2cc3c(cc2[nH]1)OCCO3,37*,83,-0.65,101
SMILES,Mtb MenB inh,MbtI inh,AID504770,Polio RdRp inh
CCOC(=O)c1cnc(Nc2nc3ccccc3o2)nc1CSc1ccc(Cl)cc1,-7,-9,-0.2,101
CCN(CC)C(=O)NC1CCCCCC1,-13,-12,-0.8,100
CC(C)CC(=O)Nc1ccc(C(=O)COC(=O)c2ccc(-n3cnnn3)cc2)cc1,-4,1,0.5,113
Cc1cc(C)cc(NC(=O)/C=C\C(=O)O)c1,9,-2,0.15,99
O=C1CC(NC(=O)c2ccc(Cl)cc2)C(=O)N1 (stereo not drawn),.,79*,-0.1,102
N#CCOC(=O)c1cc(=O)c2ccccc2o1,2,-13,0.25,74*
CN(C)C=NC(=S)c1sccc1CSc1ccc(Cl)cc1,-26,74*,1.8,106
O=C(CSc1nc2c(c(=O)[nH]1)CSC2)c1ccc(Cl)cc1,2,82*,-0.65,101
Cc1nn(C)c2c1S(=O)(=O)N=C(N1CCOCC1)S2,-11,4,-0.05,81*
CC(C)(C)OC(=O)NCc1cccs1,33*,6,0.95,102
CN1CCSC1=Nc1ccc(OC(F)F)cc1,-2,2,-0.6,101
Cc1ccc(-c2csc3nnc(SCC(N)=O)n23)cc1,37*,4,1.1,102
COc1cc(OC)nc(OC)n1,-29,2,-0.15,101
Cc1nnc(SCC(=O)Nc2ccccc2)n1N,.,.,-0.8,.
CSc1ccccc1N1C(=O)C=CC1=O,-5,101*,-2.5*,102
Cc1cccc(C)c1OCc1nc2c3cnn(-c4ccccc4Br)c3ncn2n1,.,.,.,111
COc1ccc(CCNC(=O)c2ccc3c(c2)N(Cc2cccc(C)c2)C(=O)c2ccccc2S3(=O)=O)cc1OC,.,.,.,82*
N#CC(C#N)=C/C=C(\Sc1nnnn1-c1ccccc1)c1ccccc1,-10,84*,-0.35,98
